Wnt bcat act: activates Wnt/beta-catenin signaling in a reporter cell assay; activator, plate reader; activation, % at 9.35 µM; 300,000 tested, 1.2% active; AID 743398; in the data active = activation above about 30%, passing the limit was not always enough;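 note: 0% = neutral control wells and 100% = positive control wells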
hgDAF-12 ag: hgDAF-12 agonism, primary luciferase screen; activation, % at 6.8 µM; 370,000 tested, 1.8% active; HEK293 GAL4-hgDAF12 UAS-luciferase reporter, agonist luminescence; normalized to butyrate control;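 active = activation above a cutoff set at the mean of all screened compounds plus 3 SD, cut at about 10% in these data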;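 note: 0% = DMSO wells and 100% = sodium butyrate wells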
esBAF inh: blocks esBAF chromatin remodeling in mouse ES cells; Bmi1-luciferase knock-in reporter, 24 h; 100% = twice the neutral-well signal; reporter increase, % at 12.5 µM; 350,000 tested, 2% active; in the data active = activation above about 40%;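 note: 0% = median of the plate's neutral control wells and 100% = double that signal; a rise in the Bmi1 reporter signal indicates esBAF inhibition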
DAX1 inh: inhibitors of DAX1 repression of SF-1 activated StAR promoter; HEK293T StAR-luciferase reporter, SF-1/DAX-1 repression relief; inhibition, % at 6.8 µM; 370,000 tested, 1.1% active; AID 652010;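 active = inhibition above the mean over all tested compounds plus 3 SD, cut at about 3.6% in these data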;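 note: 0% = DAX-1 cells with DMSO and 100% = cells lacking DAX-1 with DMSO; higher inhibition means more luminescence from relief of DAX-1 repression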
hcDAF12 agonist: activators of H. contortus DAF-12 nuclear receptor. HEK293 hcDAF-12 lit1-tk-luc reporter, luminescence; 0% DMSO, 100% Δ7-dafachronic acid. activation, % at 6.8 µM. 370,000 tested, 1.4% active. AID 652067;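 active = activation above the mean of all tested compounds plus 3 SD, cut at about 5.5% in these data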;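 note: 100% = response to 3 µM Δ7-dafachronic acid high control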
ssDAF12 agonist: activators of S. stercoralis DAF-12 nuclear receptor. HEK293 ssDAF-12/GRIP1 lit1-tk-luc reporter, luminescence; % of 3 µM dafachronic acid response. activation, % at 6.8 µM. 370,000 tested, 1% active. AID 652126;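 active = activation above the mean over all tested compounds plus 3 SD, cut at about 0.9% in these data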;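 note: 0% = DMSO-only wells and 100% = 3 µM delta7-dafachronic acid wells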
The depositor's hits bear a star; / = no result shown. Most compounds without a hit are left out; they make up all but 4.2% or so of the library.

SMILES | Wnt bcat act | hgDAF-12 ag | esBAF inh | DAX1 inh | hcDAF12 agonist | ssDAF12 agonist
CCOc1ccccc1N1Cc2cc(C)c(C)cc2C1 | 4 | 4 | 46* | 1 | 0 | -1
O=C(CC1CC1)Nc1ccc2c(c1)[C@H]1C[C@@H](CC(=O)NC3CCCCC3)O[C@@H](CO)[C@H]1O2 | / | / | -1 | / | / | /
C[C@@H]1CN([C@H](C)CO)C(=O)c2cccc(NC(=O)c3ccc(-c4nccs4)cc3)c2O[C@@H]1CN(C)S(=O)(=O)c1cn(C)cn1 | / | / | -2 | / | / | /
O=C(NNC(=O)c1cccs1)c1csc(N2CCOCC2)n1 | -1 | 2 | -4 | 0 | -1 | 1.2*
Cc1ccnc(Nc2nc(-c3ccc(O)cc3O)cs2)c1 | 16 | 2 | 79* | 0 | -1 | -1
CC1CC(=O)c2cnc(Nc3ccccc3)nc2C1 (configuration not stated) | 19 | 10 | 31 | 4.0* | 4 | 0
COc1ccc(CCNc2oc(-c3ccc(C)cc3)nc2C#N)cc1OC | 0 | -1 | 5 | 0 | 1 | -2
CC(C)NC(=O)N(C)C[C@@H]1Oc2ccc(NC(=O)Nc3ccc(F)cc3)cc2CC(=O)N([C@@H](C)CO)C[C@@H]1C | / | / | 6 | / | / | /
CC1CCN(c2oc(-c3ccccc3Cl)nc2C#N)CC1 | 15 | 5 | 53* | 2 | 1 | -1
CNc1ccc(/C=C/C(=O)c2ccc(C)cc2)cc1[N+](=O)[O-] | -2 | -3 | / | 0 | -3 | -2
CC(=O)NC(c1ccc(F)c(F)c1)c1nc(-c2ccc(C)c(C)c2)cs1 (configuration not stated) | -2 | -1 | 2 | -1 | 0 | -2
CCCOc1ccc(-c2c(=O)n(OCC(=O)OCC)c3ccccc3[n+]2[O-])cc1 | 0 | 5 | 70* | 1 | 0 | -1
CNC(=O)c1cc2c(s1)CCCCCC2 | / | -2 | -3 | 0 | 0 | -1
CC(C)C(=O)Nc1cccc(NC(=S)NC(=O)c2ccc([N+](=O)[O-])cc2)c1 | -1 | 0 | 5 | 1 | 0 | -1
CCOC(=O)/C(=C\Nc1ccc(OCc2ccccc2)cc1)NC(=O)c1ccccc1 | -2 | 4 | / | -1 | -1 | -1
COC(=O)c1ccc(NC(=O)c2ccc(OC(C)=O)c(OC)c2)cc1 | -1 | 9 | 50* | 4.0* | 3 | -2
Cc1c(-n2c(O)c(C3=c4ccccc4=NC3=O)sc2=O)c(=O)n(-c2ccccc2)n1C | 0 | 0 | / | 1 | 2 | 1.1*
Cc1cccc(C(=O)Nc2ccc(NC(=O)c3cccc(C)c3)cc2)c1 | 0 | 0 | 3 | -1 | 1 | -2
Cc1ccc(NC(=O)c2ccc3c(c2)CCN3S(C)(=O)=O)cc1 | 45* | 9 | 66* | 0 | 2 | -1
Cc1ccc2c(CN(C)Cc3ccccc3)cc(=O)oc2c1C | 18 | -4 | 59* | 0 | 2 | -1
C[C@@H]1CN([C@H](C)CO)S(=O)(=O)c2ccc(Br)cc2O[C@@H]1CN(C)C(=O)CN(C)C | / | / | -1 | / | / | /
COc1cccc(-c2nc(-c3ccc4c(c3)NC(=O)CO4)cs2)c1 | 12 | 11* | / | 0 | 1 | -1
CCOC(=O)C1=C(C)N(C[C@@H]2CC[C@@H](Cc3ccc4cc(OC)ccc4c3)O2)C(=O)NC1c1ccc(OC)cc1 (some centres not stated) | -2 | 0 | -6 | -1 | -3 | -1
O=C(Nc1nnc(-c2ccccc2F)s1)c1cccnc1 | -4 | 1 | 60* | 1 | 0 | -1
COc1cc(OC)c(NC(=O)c2ccc(F)cc2)cc1Cl | -7 | 2 | 4 | 0 | 1 | 0
SMILES | Wnt bcat act | hgDAF-12 ag | esBAF inh | DAX1 inh | hcDAF12 agonist | ssDAF12 agonist
CCOc1ccc2oc(C(=O)Nc3ccc4c(c3)OCO4)c(C)c2c1 | 2 | 11* | / | 1 | 3 | 0
CCOC(=O)c1cccc(NC(=O)c2cccs2)c1 | / | 5 | 15 | 0 | 0 | -1
COc1ccc2oc(=O)c(-c3nc4ccccc4o3)cc2c1 | 103* | 3 | / | 0 | 0 | 0
CCCC(=O)Nc1ccc2nn(-c3ccc(OC)cc3)nc2c1 | -1 | 7 | 50* | 1 | -1 | -1
Cn1c(/C(C#N)=C(\O)c2ccc(Br)s2)nc2ccccc21 | 20 | 3 | 47* | 0 | 5 | 1.0*
COc1ccc(NC(=O)N(C)C[C@H]2Oc3ccc(NC(=O)Nc4ccc(C(F)(F)F)cc4)cc3CC(=O)N([C@@H](C)CO)C[C@@H]2C)cc1 | / | / | -1 | / | / | /

Compound activity as filed in PubChem.
